According to the supplement of paper PMC10681739:

Assays:
[1] = biological target: T1, ETS1 (UniProt P14921); experiment: ETS1 binding intensity (PBM fluorescence), ETS1 alone (arbitrary fluorescence units); higher = stronger binding; conditions: ETS1 concentration 1 nM; RUNX1 concentration 0 nM
T1 sequence: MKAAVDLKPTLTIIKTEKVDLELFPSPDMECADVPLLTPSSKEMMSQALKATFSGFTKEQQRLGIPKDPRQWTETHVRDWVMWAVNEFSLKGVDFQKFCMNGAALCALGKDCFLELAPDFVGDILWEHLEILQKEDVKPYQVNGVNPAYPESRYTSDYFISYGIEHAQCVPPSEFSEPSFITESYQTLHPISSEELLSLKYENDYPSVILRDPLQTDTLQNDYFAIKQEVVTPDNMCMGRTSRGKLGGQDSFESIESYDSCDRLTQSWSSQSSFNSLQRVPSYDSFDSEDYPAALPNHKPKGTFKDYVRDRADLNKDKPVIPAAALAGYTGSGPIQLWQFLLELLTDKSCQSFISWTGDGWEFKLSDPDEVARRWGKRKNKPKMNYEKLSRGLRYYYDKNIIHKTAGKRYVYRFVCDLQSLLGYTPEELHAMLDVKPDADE

[2] = biological target: RUNX1 (UniProt Q01196); experiment: RUNX1 binding intensity (PBM fluorescence), RUNX1 alone (arbitrary fluorescence units); higher = stronger binding; conditions: RUNX1 concentration 2 nM; ETS1 concentration 0 nM
Experimental: (§1)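 Cooperative gcPBM on 36-bp genomic probes with neighbouring ETS1 and RUNX1 sites. Recombinant human RUNX1 (2 nM) was incubated alone or with ETS1 (25 nM) and detected with anti-RUNX1 antibody plus Alexa488 secondary. Values are medians over 4 replicate spots; the RUNX1+ETS1 data were normalised to the RUNX1-only data. The probes sit in constant array flanks that are not printed.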

[3] = biological target: T1, ETS1; experiment: ETS1 binding intensity (PBM fluorescence) in presence of RUNX1, normalised to ETS1-only experiment (arbitrary fluorescence units); higher = stronger binding; conditions: ETS1 concentration 1 nM; RUNX1 concentration 25 nM
[4] = biological target: RUNX1 (UniProt Q01196); experiment: RUNX1 binding intensity (PBM fluorescence) in presence of ETS1, normalised to RUNX1-only experiment (arbitrary fluorescence units); higher = stronger binding; conditions: RUNX1 concentration 2 nM; ETS1 concentration 25 nM
Experimental: as §1
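Throughout, for RUNX1 binding intensity (PBM fluorescence) in presence of ETS1, normalised to RUNX1-only experiment: Full-length recombinant human ETS1 or RUNX1 bound to double-stranded 36-bp genomic probes on microarrays, detected by protein-specific primary antibody and Alexa488 secondary, spot fluorescence as median of four replicate spots.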
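Throughout, for RUNX1 binding intensity (PBM fluorescence), RUNX1 alone: Full-length recombinant human RUNX1 bound to double-stranded 36-bp genomic probes on a high-density microarray, scored as Alexa488 fluorescence per spot via anti-RUNX1 antibody, median of four replicate spots.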

RUNX1, sequence (Q01196 whole entry): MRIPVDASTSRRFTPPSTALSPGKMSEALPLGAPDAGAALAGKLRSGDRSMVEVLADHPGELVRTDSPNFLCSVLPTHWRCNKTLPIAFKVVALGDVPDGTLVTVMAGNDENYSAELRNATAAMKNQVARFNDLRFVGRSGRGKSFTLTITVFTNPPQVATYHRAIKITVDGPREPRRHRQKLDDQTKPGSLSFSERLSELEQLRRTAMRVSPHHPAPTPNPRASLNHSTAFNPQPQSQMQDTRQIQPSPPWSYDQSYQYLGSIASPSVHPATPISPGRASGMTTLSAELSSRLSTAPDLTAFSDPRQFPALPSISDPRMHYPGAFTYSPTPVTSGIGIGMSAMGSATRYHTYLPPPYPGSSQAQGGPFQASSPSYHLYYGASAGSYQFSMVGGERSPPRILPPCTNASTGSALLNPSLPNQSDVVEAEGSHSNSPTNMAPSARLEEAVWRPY

Sequence	ETS1 binding intensity [1]	RUNX1 binding intensity [2]	ETS1 binding intensity [3]	RUNX1 binding intensity [4]
AAGACAACATCCTGCCGGCACAGCCTGCGGGTTACT	576	720	1480	1420
ATCTTCAGGAAGCGGTATCAACCTGAAAACCACCAC	561	772	870	1250
GTCGTCCCGGAAACCGGGATGCGGTTATCAGAGCGA	1860	1000	7110	3180
TTCTATCCTGCCTTGCATGTCTTTAACCACACTGAG	396	1800	489	1720
GGGGACCGGAAAGGGAGGGGTGGGCCGCAGGCGCCG	786	766	680	1150
TGCGACGGAAGCAGGAACTTGCTAACCACAAAACCC	1350	1790	13200	3420
CTACAGGAAGTTCGAACTGGGCGGAGCCCACCGCAG	1320	658	1950	1120
CCACCCACTTCCTGCCCTAGCTAGTGTGGTATTTTT	1050	907	1640	7970
CGTCACTTCCCACGCGACTGCCTGCGGGAAACATGG	550	1150	704	1680
ACCCGGATGTCGTTGGGCAGGAACTGCGGTGAGGGC	2580	829	7980	1490
GGCGGGACTTCCGGCGTCTCCCCTCGGCGGTTGCTT	2330	751	2700	1980
CCTCCTCCAGACCATCCTGGAAACCACTGCCGTTCT	561	1380	488	1360
ATGGAAAGGAAGTCGGTGGGAAACCGCCTCAGCGGT	797	740	1020	1200
AAACTACTTTCCTTCCTACCAAAACCACACTAAAGA	620	2140	844	1920
GGAACAGGAAGCGGCAGAAATAGCAGCCACCGCGGC	960	819	1540	1310
CTCTGCTTCCTGTCTTTGAATGCCTCTGTGGTTTTC	675	2080	2540	4320
TTGGAGGCGGAAACAGGCACCGAAAGCGGTGGAAGT	2150	717	2120	854
TGCCGCGGATACCCAGCCAGCGGCAGTGCGGTTAAC	349	1140	955	1210
CAAGCACATTACGGAAGAGGCTGACCGCAAATACGA	595	4550	6680	6950
ACCGCCGGAAGTTTCTGCCGCGGCTTTGCGGGGACG	3320	791	9610	1760
GACACGTCTTTGGAAGGATGTGGTTGCCGTGGGTTT	724	786	5580	880

Sequence	ETS1 binding intensity [1]	RUNX1 binding intensity [2]	ETS1 binding intensity [3]	RUNX1 binding intensity [4]
TATTGTGTACTTCCCCTTCATGTTGTGGTTGGCTTT	449	1120	619	1560
GCGCCGGTGACGGAAGTGCGGTGTTGAGCGCCGGCG	2430	758	3070	1300
CTACGACTTCCGTGATGCCTTGCGGTTGCTGTAGCC	524	2700	1380	8450
GAGTTGCTTCCGGCCGTGTTGGTGGTCTGAATTGAG	1590	802	1830	1830
GCTCCGCTTCCGGGAGGCGGGGCTTCTGCGGGTTCC	698	737	2520	1710
CATTGATCAAAGACAGGATGTGGTAACAGGCAGTTA	8340	760	39500	3100
ATGTCTTCCTGTACAGGAACTGGGTCCCAGCCGCAG	4120	745	4430	1510
TGGGGTGGTGACATGGGATGTGGTTTTGGGGTTGCA	510	974	3860	1070
GGTCTCTGCTTCCGGTCCTTGTGGTAGCACCTCTGT	4510	936	5180	2710
GTGCTCCTCGCTTCCTCCGCGGTCTTCCGAGCGGTC	465	1150	365	1370
GGCCCAGGAAAGAGGCAGGGGTGCGGTTTCCCTCCG	394	1060	761	1480
CCATCTTCATACAGGATGCTGTGGTATGTAAAACAA	2110	787	3590	1240
GAGTTCCGCCTCGCCGTTTGTCCCTTGCGGTACCCG	351	890	620	2030
CGTTTCCTGTCTGGGACTGCGCCCACGCGGTCACGT	725	966	922	2450
GAGGACTTCCGGGTGCGTGTGATATCTGCGGGCCCG	802	703	793	2110
GTACTGAGTCACAGGAAACCACAAGGGAAGGGTCCC	2510	1570	4720	3070
CACTGATTAAGAGGAAGTGTGTGTGGTTATTACCGT	1980	804	8330	1170
TCCACATCCTGCTCCTCGGGTTTGCGGCGAGGACTC	593	809	1010	2660
TGAGAGTAAAAAGGATGTGGTTTCCTTTCATTTTTT	1580	927	6790	2430
CAGTTTGCCCCGGATGTTGACCGCCTTGAAGTCGTA	4170	910	4900	1380
CCAGCCGGAAGCCCCGCCCCCTAGAGGCACCGCGGA	1010	1000	962	1270

Sequence	ETS1 binding intensity [1]	RUNX1 binding intensity [2]	ETS1 binding intensity [3]	RUNX1 binding intensity [4]
GCCACACAGGCAGGAAAGCCACAGCCCACGTCTCCG	471	867	378	885
TTTATCATGAATGCAGGATGTGGGCAAACTCATGAC	2860	814	5910	1140
TTAGGCAGAGCTCATTTCCGCCCACATCAAAAGTAA	1710	867	1990	1110
TGGGGACAGGAAATGTTTACTGCCTGTGGCTTGCTG	3340	705	4240	981
CTGGGGATGTGTGACACTCAGAGAAACCACAAGGTG	495	1010	1390	1140
ACAGAGCAGGAAGCAGCCCTCACCACAGATGAAGCA	686	760	1210	1360
CCTCAATTTCCTGGCCAGAGAAACCACTGCCTCTCA	546	1030	526	1810
CACTCCCCGCATCCGGTCTGCGGCGCGCTCGGGGCC	3830	912	4710	29400
GGAGAGTTGACTTCCGGCGGCTTGTGGGAGTGCTGG	2740	771	2640	1820
AGCCTGGCCTCGGCAGGATGTGGGTGTAGGTCATGC	4780	732	7380	999
GTTCTTATCCTGTGGCTCGTTTGTGGTTACTGACAT	425	4330	741	4260
AGCGTTGTCTTCCGGCCTCAACCACTCAGCGACCGG	14400	751	10600	1760
TGACATCCTCTGAGGCAGCAAGCTGCGGTGAAGTCT	400	704	561	1300
GCGACCCGACCCGGCGGAAACCACCTCGACAGCCTC	915	953	1000	941
TCTCGTCCGGTCCTTGCTCCCCCTCCCCGCAGCGCT	637	1090	790	1980
CGGCATCTGACAGGATGTGGGCAGGGAGAGAGAGAC	3780	1270	9220	4210
TCCAAGGCGGAAAAAACCCGCCCTAAACCGCACCCC	464	1470	1040	1460
TGGGGAGCAGGAAGCTGGGGGCGGTTGTGGAGGGAC	1130	723	1600	867
GTGAGAGGAAGTGGGCGCTGGTTTAATGTGGTCAGC	1010	834	5410	2360
ATCACAAGCAGAGGATGTGGTTAGTGTTTCGTTCCA	804	995	5580	2160
AATCATCAGGGAAATGCAAATCAAAACCACAATCAG	547	1480	1200	1300

Sequence	ETS1 binding intensity [1]	RUNX1 binding intensity [2]	ETS1 binding intensity [3]	RUNX1 binding intensity [4]
ACTAGAAGCGGAAGTAGTTGTGGGCGCCTTTGCAAC	5720	662	7470	1410
CTTACAGTCACAACAGGATGTGGTTTGACATTTACT	6780	869	32800	3860
TCAGCTGACACAGGAAGTGGTAAAGCTATTATCTGT	9480	735	16400	2730
GCTGCAGCAGGCGGGAAGTCTGCGGTTCGCGGGCTC	622	1150	6590	1830
TGAGTCACATCCTGCAGGGCTGCGGTATCCTGGCTT	773	928	1680	3310
ATATATCACCCCTTCCTTGCAAAACCACAAGACCAA	508	6030	1490	8230
TGGTTTCCGGGCTGGGGTTAGAATAGGCCACAAGGT	494	787	536	1740
GCAGCCCAGCTTCCTGCAGACCAAAACCACAAGCAG	542	1390	2540	4140
TGTGGAGACAGGAAGCACTAACCTCAAACCTCTTTC	2730	908	8830	1770
CACGGAGCCACTTCCGGCGGCTGTGGGCGCAAAACC	3620	752	4210	3120
GCAGAGAGATTGGCCGGATGCGGTGGCTCACGCCTT	4850	683	8930	1140
GAGGGCTGCTTCCTGCTCTGTGGAGGCCGCAGCGGG	555	682	594	1270
AAACCCCAAACAGGAAGTGGTAAAGCAACCTGCATC	11200	826	16400	7980
ATTACAGGAAGTATGTCCTCCTCTGCCTAACCACTG	2270	831	2210	1270
GGGCGGGTGAGACCAGGATGTGGGTTCCCCCACCTT	1880	775	3540	1120
CACTGCGGAAGCAGTGTAGAGAGGTGGTTATCAGTG	707	784	680	921
CTGTCCGCGACATCCGGGACCTGCGGGACCGCCGAT	1250	765	1470	1760
CGATTCCGGAGACAGGCCCCACCGTGCGGTAAACTG	550	–	810	931
